High-throughput results: PubChem BioAssay, Sanford-Burnham Center for Chemical Genomics
Sampled rows, rich in hits. Any-hit rate of the full collection: about 28%.
CD11b adhes enh = enhancers of human CD11b/CD18 binding to fibrinogen. activation, % at 10 µM. K562 CD11b/CD18 adhesion to fibrinogen, ATPlite luminescence. P05107+P11215. hit rate 0.07% among 93,000;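 active means 10 µM primary screen giving 50% or more activity, confirmed by 40% or more on retest at that dose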
CYP2C19 activ = activators of human cytochrome P450 2C19. AID 1025. recombinant CYP2C19, luciferin-H EGE luminescence; active compounds read high; 0 = fully inhibited enzyme, 1 = untreated enzyme. 96,000 tested, under 10 active. activation factor at 5 µM;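 active means activation factor of at least 2 at 5 µM in the primary screen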;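 further: 0 = wells with 2.5 mM tranylcypromine and 1 = vehicle-only wells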
Target sequence (P33261 whole entry, looked up): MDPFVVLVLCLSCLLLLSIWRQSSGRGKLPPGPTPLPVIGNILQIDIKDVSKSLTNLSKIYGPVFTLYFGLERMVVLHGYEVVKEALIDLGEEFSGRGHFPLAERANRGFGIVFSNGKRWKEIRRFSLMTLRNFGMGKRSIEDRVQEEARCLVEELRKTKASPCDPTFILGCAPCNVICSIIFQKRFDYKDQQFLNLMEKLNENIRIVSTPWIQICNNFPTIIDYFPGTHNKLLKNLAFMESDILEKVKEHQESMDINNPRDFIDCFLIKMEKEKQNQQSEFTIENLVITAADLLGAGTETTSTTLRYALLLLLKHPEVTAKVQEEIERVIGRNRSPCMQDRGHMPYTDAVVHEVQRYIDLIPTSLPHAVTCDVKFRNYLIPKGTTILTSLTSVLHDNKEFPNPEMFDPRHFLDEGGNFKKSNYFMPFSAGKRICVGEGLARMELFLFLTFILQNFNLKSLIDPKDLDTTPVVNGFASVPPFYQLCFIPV
CYP2C9 activ = increases human cytochrome P450 2C9 activity; P11712; recombinant CYP2C9, luciferin-H conversion, luminescence; active compounds read high; factor 1 = untreated enzyme, 0 = blocked; activation factor at 5 µM; hit rate 1.4% among 96,000; AID 1024;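 active means activation factor of 2 or more for CYP2C9 at a 5 µM dose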;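 further: 0 = sulfaphenazole-blocked wells and 1 = vehicle-only wells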
CYP2C19 inh = inhibitors of human CYP2C19; P33261; CYP2C19 Supersomes, luciferin-H EGE luminescence, 30 min; inhibition, % at 5 µM; hit rate 21% among 96,000; AID 778;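 active means CYP2C19 inhibition above a set limit at 5 µM in the primary screen, cut at about 50% in these data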;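 further: plate controls were negative control wells for no effect and 2.5 mM tranylcypromine positive control for full effect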
Mac1 fbg inh = CD11b/CD18-fibrinogen binding inhibition; hit rate 0.54% among 93,000; K562 CD11b/CD18 adhesion to fibrinogen, ATPlite luminescence; Mn2+ added to activate the integrin; inhibition, % at 10 µM;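 active means primary inhibition of 50% or more at 10 µM, then 40% or more on retest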
CYP2C9 inhib = human CYP2C9 inhibition; hit rate 20% among 96,000; CYP2C9 Supersomes, luciferin-H conversion, luminescence; inhibition, % at 5 µM;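 active means blocking of liver enzyme CYP2C9 beyond about 50% at 5 µM, limit read from the data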
* hit, by the source's call; . = no result given.

SMILES	CD11b adhes enh	CYP2C19 activ	CYP2C9 activ	CYP2C19 inh	Mac1 fbg inh	CYP2C9 inhib
O=C(O)/C=C/c1cn(-c2ncc(C(F)(F)F)cc2Cl)c2ccccc12	.	1	1	-2	.	-3
COc1ccc(N(C)C2=NS(=O)(=O)c3ccccc32)cc1	3	0.3	0.6	72*	20	41
Cn1cc(CC(=O)NCCCN2CCCC2=O)c2ccccc21	-3	0.8	2.4*	16	-3	-138
CCOC(=O)CSc1nc2c(c(-c3ccc(C)o3)c1C#N)CCCC2	9	0.3	0.5	70*	30	47
Cc1cc(NCCCn2ccnc2)n2ncc(-c3ccccc3)c2n1	-3	0	0	99*	50*	98*
Clc1ccccc1C1=Nn2c(nnc2-c2ccncc2)SC1	-3	0.4	0.3	61*	-7	72*
CCn1c(SCc2ccccc2)nnc1C1CCCCC1	-2	.	.	.	5	.
Cc1ccccc1-c1cc(C(=O)n2cccn2)c2cc(Cl)ccc2n1	.	0.4	0.8	62*	.	15
CSc1nnc(-c2sc(-c3ccccc3)nc2C)n1C	.	0.6	0.3	42	.	72*
c1ccc(C(c2ccccc2)N2CCN(c3ccc4ccccc4n3)CC2)cc1	6	1.1	0.8	-10	-10	23
O=C(CCc1nc(-c2ccccc2)no1)NCc1ccco1	-1	0.4	0.4	57*	-9	59*
CN(C)S(=O)(=O)c1ccc2[nH]cc(/C=C/c3nc4ccccc4c(=O)n3-c3ccccc3)c2c1	.	0.3	0.3	70*	.	69*
Cc1cccc(NC2=C(NC(=O)c3ccccc3)C(=O)c3ccccc3C2=O)c1	5	.	.	.	0	.
Cc1onc(-c2ccccc2Cl)c1C(=O)Nc1ccc(S(=O)(=O)N2CCCC2)cc1	-2	0.7	0.3	30	-7	75*
Cn1nc(-c2ccc(Cl)cc2)c2cc(C(=O)N3CCN(c4ccccc4)CC3)sc21	1	0.6	0.2	38	3	84*
CCOC(=O)c1cnc(Nc2nc3ccccc3o2)nc1CSC(=S)N(CC)CC	39	.	.	.	-2	.
CC(C)c1nnc(NC(=O)CCC(=O)NCc2cccs2)s1	-6	1.1	0.9	-6	20	9
COc1ccc(C(=O)NCc2nnc(SCC(=O)N3CCc4ccccc43)n2CCc2ccccc2)cc1	2	.	.	.	6	.
CCCS(=O)(=O)Nc1cc(C(F)(F)F)ccc1OCCOC	0	0.5	0.8	50*	-28	15
CCOC(=O)N1CCN(C(=S)Nc2cc(OC)c(OC)cc2C(=O)OC)CC1	.	0	1	98*	.	2
CCOc1ccc(OCc2ccc(C(=O)O)o2)cc1	-2	0.3	0.7	70*	-4	30
CCCCCCCOc1ccc(OC(=O)c2ccncc2)cc1	1	0.9	0.8	10	16	23
O=C(CCSCCc1ccccn1)Nc1ccc(Br)cn1	-2	0.7	0.7	27	-13	34
CC1CCN(S(=O)(=O)c2ccc(NC(=O)CSc3nnnn3C)cc2)CC1	0	1	1	-2	-6	-1
CCn1c(SCC(=O)Nc2nonc2C)nnc1-c1ccco1	4	0.1	0.7	86*	13	32
SMILES	CD11b adhes enh	CYP2C19 activ	CYP2C9 activ	CYP2C19 inh	Mac1 fbg inh	CYP2C9 inhib
COC(=O)c1ccc(OCCOc2ccc(C(=O)OC)cc2)cc1	10	0.9	0.7	14	3	28
CN(Cc1ccccc1)C(=O)COC(=O)c1cc(-c2ccc(Cl)s2)nc2ccccc12	-6	0.4	0.1	56*	-3	88*
Cc1nc2ccc(C(=O)OCc3ccccc3Br)cc2nc1C	-4	0.8	1.3	16	-7	-32
CCCc1cc(=O)oc2cc(Oc3ncccn3)ccc12	0	0.1	0.6	88*	-5	37
COc1ccc(N=C(C)C2=C(O)COC2=O)cc1	-4	0.9	1	7	-22	4
O=C(CSc1ncccc1C(=O)O)NCc1ccc(F)cc1	3	1	1.1	-4	-3	-12
COc1cc(CO)cc(Br)c1OCC(=O)N1CCCCC1	0	0.8	2.2*	23	2	-118
Cc1ccc(/C=C2\OC(=O)c3ccccc32)cc1	.	1	0.8	5	.	17
Cc1ccc(NC(=O)COC(=O)c2sccc2C)cc1S(=O)(=O)N1CCOCC1	4	.	.	.	-6	.
O=S(CCc1ccncc1)Cc1ccccc1 (stereo unspecified)	0	0.2	0.5	85*	-13	53*
CCOc1ccc2cc(S(=O)(=O)N3CCOCC3)ccc2c1	-2	1	0.8	1	-2	24
Cc1cc2c(cc1C)N(C(=O)CSC1=NCCS1)C(C)(C)c1ssc(=S)c1-2	5	0.2	0.3	78*	-42	70*
OC(COCC1COc2ccccc2O1)CN1CCN(c2ccccn2)CC1 (stereo unspecified)	-2	0.8	1.1	19	-9	-14
COc1ccc(NC2c3ccccc3C(=O)N2c2ccccn2)cc1Cl (stereo unspecified)	-5	0.2	0.4	76*	-4	61*
O=C(/C=C/Nc1ccccc1)c1ccc(Oc2ncccn2)cc1	.	.	0.6	.	.	39
COC(=O)c1cc(NC(=O)CN(c2cccc(OC)c2)S(=O)(=O)c2ccccc2)ccc1Cl	2	.	.	.	20	.
Cc1cc(NC(=O)c2cc(-c3ccc(C)s3)nc3ccccc23)no1	-1	0.3	0.1	67*	-4	86*
COc1ccccc1CNC(=O)CCS(=O)(=O)c1ccc2c(c1)CCCN2C(C)=O	-2	1	1.2	4	2	-20
Cc1occc1C(=O)N1CCN(C(c2ccccc2)c2ccccc2)CC1	-3	0.7	0.5	35	20	53*
CS(=O)(=O)N(CC(=O)Nc1cccc(Cl)c1)c1ccccc1Cl	7	0	0.1	97*	0	90*
C=CCOc1c2ccc(C(=O)NCCc3ccc(C)cc3)cc2nn1C	.	0.9	0.8	13	.	20
COc1ccc(CCN2CC(C#N)=C3c4cc(OC)c(OC)cc4CCN3C2)cc1OC	2	0.4	0.2	65*	9	76*
